From PubChem BioAssay
This is one part of a sample in which hits are shown more often than they occur.
DAT uptake mod: changed hDAT dopamine uptake under cocaine IC80, either direction, primary screen, cocaine antagonist project, cell-based, LLC-PK1 hDAT, [14C]-dopamine uptake, MLSMR. B-score at 10 µM. Sodium-dependent dopamine transporter (Homo sapiens), Q01959. AID 449768, 2010. LLC-PK1 hDAT cells, [14C]-dopamine uptake with cocaine IC80; actives deviate in either direction. 110,000 tested, 1.3% active;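 active = Z score or B-score, a plate-position-corrected score, falls beyond the plate's 99.7% confidence bounds, in either direction; inactive = both scores lie inside the 99.7% bounds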
D1 mod: D1 CRE-luciferase signal change, two-sided – cell-based, HEK293 D1, dopamine EC30, D1 allosteric modulator project, primary screen | D(1A) dopamine receptor (Homo sapiens), P21728 | AID 641, 2007 | dopamine EC30 potentiation; actives deviate in either direction | B-score at 10 µM | 58,000 tested, 5.9% active;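 active = luminescence count or its row- and column-corrected plate score outside the 99.7% band of the plate's sample wells, on either side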
BAP1 block: inhibitors of BAP1 deubiquitinase, primary screen, biochemical, Ub-AMC fluorescence, kinetic; Ubiquitin carboxyl-terminal hydrolase BAP1 (Homo sapiens), Q92560; recombinant BAP1, Ub-AMC hydrolysis fluorescence kinetic; stronger effect = lower value; calls only at 20 µM; 72,000 tested, 0.48% active; AID 436, 2006;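 active = activity remaining at or below 50% of control, provided the compound also passes the data quality filters; inactive = the rest, including low values that fail the filters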
Target sequence (Q92560 whole entry, looked up): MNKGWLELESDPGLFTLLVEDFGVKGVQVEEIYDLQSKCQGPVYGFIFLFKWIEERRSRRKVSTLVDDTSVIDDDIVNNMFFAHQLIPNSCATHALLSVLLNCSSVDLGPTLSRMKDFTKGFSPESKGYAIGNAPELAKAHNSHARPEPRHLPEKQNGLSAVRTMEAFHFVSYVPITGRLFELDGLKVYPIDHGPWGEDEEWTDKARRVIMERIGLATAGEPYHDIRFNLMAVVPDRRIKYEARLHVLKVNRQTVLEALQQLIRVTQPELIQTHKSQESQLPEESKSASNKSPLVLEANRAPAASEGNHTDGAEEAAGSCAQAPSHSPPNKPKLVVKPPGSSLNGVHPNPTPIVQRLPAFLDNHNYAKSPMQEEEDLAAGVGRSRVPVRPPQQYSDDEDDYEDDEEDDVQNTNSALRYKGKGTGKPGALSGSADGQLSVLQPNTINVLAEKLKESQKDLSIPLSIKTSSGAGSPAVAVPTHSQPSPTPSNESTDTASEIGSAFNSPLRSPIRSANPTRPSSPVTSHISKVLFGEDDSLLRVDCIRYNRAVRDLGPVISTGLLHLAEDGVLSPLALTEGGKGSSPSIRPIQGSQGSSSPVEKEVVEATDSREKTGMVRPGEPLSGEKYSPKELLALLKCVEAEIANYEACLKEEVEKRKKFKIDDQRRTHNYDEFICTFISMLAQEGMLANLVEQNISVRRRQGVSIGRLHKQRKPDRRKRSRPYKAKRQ
D1 PAM confirm: D1 receptor positive allosteric modulators, retest, confirmation, cell-based, HEK293 D1, CRE-luciferase, duplicate. shares compounds with D1 mod. dopamine EC30 potentiation; stronger effect = higher value. luminescence at 10 µM. 2,200 tested, 88% active;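 active = luminescence in either of two replicates above the same-plate mean plus 3 SD of the low-dose dopamine control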
D1 no dopamine: D1 receptor agonism without dopamine, confirmation, mechanism study for D1 allosteric modulator project, cell-based, HEK293 D1, CRE-luciferase, secondary assay 1; shares compounds with D1 mod; luminescence, no dopamine; stronger effect = higher value; luminescence at 10 µM; 1,900 tested, 0.8% active; in the data active = luminescence above about 3900
Isoprot counter: isoproterenol response counter-screen activity for D1 modulators; AID 647; shares compounds with D1 mod; luminescence at 10 µM; 2,200 tested, 63% active; HEK293 D1 CRE-luciferase, isoproterenol EC30 counter-screen; stronger effect = higher value;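 active = luminescence in either replicate above plate mean of wells with a partly effective reference agonist dose plus 3 SD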;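 note: isoproterenol raises cAMP through native beta-adrenoceptor Gs so signal bypasses D1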
Large screens that a line does not name were inactive (follow-up assays come after a bar, where shown).

CCOC(=O)c1ccccc1NC(=O)c1cn(CC)c2nc(C)ccc2c1=O	D1 mod 4.95 (no result: DAT uptake mod) | D1 PAM confirm inactive | D1 no dopamine inactive | Isoprot counter inactive
CCCCc1nc(N2CCOCC2)c(C#N)c2c1CCCC2	none (not shown: D1 mod, BAP1 block)
CCOc1ccc(C2C(C#N)=C(N)SC(N)=C2C#N)cc1OCC	D1 mod 5.43 (no result: BAP1 block) | D1 PAM confirm 13032 | D1 no dopamine inactive | Isoprot counter 4664
COc1ccccc1C1C(C(=O)OC(C)C)=C(C)NC2=C1C(=O)CCC2 (centres undefined)	none (no result: DAT uptake mod, D1 mod)
O=C(c1ccccc1F)N1CCN(c2ccc([N+](=O)[O-])cc2Cl)CC1	none (no result: DAT uptake mod, D1 mod)
Cc1c(C(=O)OCC(C)C)[nH]c2c1C(=O)CC(c1ccco1)C2 (centres undefined)	D1 mod 5.8 | D1 PAM confirm 12056 | D1 no dopamine inactive | Isoprot counter inactive
O=C(Nc1cccnc1)c1ccccc1Oc1ccccc1	D1 mod 6.34 | D1 PAM confirm 15336 | D1 no dopamine inactive | Isoprot counter 3360
N#Cc1nc(-c2ccco2)oc1N1CCCC1	D1 mod 4 (not shown: BAP1 block) | D1 PAM confirm 11548 | Isoprot counter 3164
N#Cc1cc2c(nc1SCc1ccccc1)CCCCC2	none (no result: D1 mod, BAP1 block)
Cn1c(=O)[nH]c(=O)c2c1nc(N1CCCCCC1)n2CCCSc1nc2ccccc2o1	D1 mod 7.3 | D1 PAM confirm 7696 | D1 no dopamine inactive | Isoprot counter 6660
CCCC(=O)c1cc2c(cc1NC(=O)c1cccs1)OCCO2	none (no result: D1 mod, BAP1 block)
COc1ccc2nc(NC(=O)c3ccccc3F)sc2c1	none (no result: DAT uptake mod, D1 mod)
Oc1ccc(-c2nc(-c3ccc(O)c(O)c3)cs2)cc1	D1 mod 6.7 | D1 PAM confirm 7572 | D1 no dopamine inactive | Isoprot counter 5252
CCCOC(=O)C1=C(C)NC2=C(C(=O)CCC2)C1c1cccc2ccccc12 (centres undefined)	none (no result: DAT uptake mod, D1 mod)
Cc1nc(SCC#N)c2c3c(sc2n1)CCC3	none (no result: D1 mod)
CC1=C(C(=O)OCc2ccccc2)C(c2cccs2)C2=C(CCCC2=O)N1 (centres undefined)	none (no result: DAT uptake mod, D1 mod)
COc1nc(Nc2ccc(OC)c(Cl)c2)nc(OC)n1	D1 mod 4.33 | D1 PAM confirm 10816 | D1 no dopamine inactive | Isoprot counter 3332
FC(F)(F)c1nnc2ccc(N3CCCC3)nn12	none (no result: D1 mod, BAP1 block)
CCOC(=O)c1cc2c(=O)n3ccccc3nc2n(Cc2ccco2)c1=NC(=O)c1cccnc1	none (no result: BAP1 block)
O=[N+]([O-])c1cc(Cl)cc(C=Nc2ccc3oc(-c4cccc(I)c4)nc3c2)c1O	none (no result: DAT uptake mod, D1 mod)
CCCOC(=O)C1=C(C)NC2=C(C(=O)CC(c3ccccc3)C2)C1c1cccnc1 (centres undefined)	none (no result: DAT uptake mod, D1 mod)
CCOC(=O)c1cc2c(=O)n3ccccc3nc2n(CCCOC)c1=NC(=O)C(C)(C)C	D1 mod 4.8 (not shown: BAP1 block) | D1 PAM confirm 7076 | D1 no dopamine inactive | Isoprot counter inactive
Cc1ccc(C(=O)COc2nc(C)cc(C)c2C#N)cc1	none (no result: D1 mod, BAP1 block)
C=CCn1c(N)c(C(=O)OCC)sc1=S	none (no result: D1 mod, BAP1 block)
O=c1[nH]c2ccccc2n1CCCSc1cnc2ccccc2n1	none
Cc1ccc(-c2cc(C(F)(F)F)n3ncc(C(=O)N4CCN(Cc5ccccc5)CC4)c3n2)cc1	none (no result: DAT uptake mod, D1 mod)
Clc1ccc(-c2ccc(-c3nn4c(-c5ccco5)nnc4s3)o2)cc1	none (not shown: BAP1 block)
Nc1nonc1-n1nnc(C(=O)c2ccccc2)c1-c1ccccc1	D1 mod 4.29 | D1 PAM confirm 9084 | D1 no dopamine inactive | Isoprot counter inactive
Cc1cc(C)nc(Sc2ccc3nnc(C(F)(F)C(F)(F)C(F)(F)F)n3n2)n1	none
CC(C)(C)NC(=O)CSc1nncn1NCc1ccccc1	none
CCCNc1nc2c(c(=O)[nH]c(=O)n2C)n1CCCc1ccccc1	none
COc1ccc(CN2CCN(C(=O)c3ccco3)CC2)cc1	D1 mod 4.08 | D1 PAM confirm inactive | D1 no dopamine inactive | Isoprot counter inactive
COc1ccccc1Nc1nc(N)nc(CSc2nncn2C)n1	D1 mod 12.4 | D1 PAM confirm inactive | Isoprot counter inactive
CCCC(=O)Nc1nc2ccc(C(=O)OCC)cc2s1	none (no result: D1 mod, BAP1 block)
CCOC(=O)c1cc2c(=O)n3ccccc3nc2n(C(C)C)c1=NC(=O)c1ccncc1	D1 mod 5.7 (no result: BAP1 block) | D1 PAM confirm 16620 | D1 no dopamine inactive | Isoprot counter 4096
CCCC1CCC(c2ccc(C#N)cc2)CC1 (centres undefined)	none (no result: DAT uptake mod, D1 mod)
CCC(=O)Nc1cc2c(cc1C(=O)CC)OCCO2	D1 mod 13.6 (no result: BAP1 block) | D1 PAM confirm 12916 | D1 no dopamine inactive | Isoprot counter 4012
N#Cc1cn(-c2ccccc2)nc1-c1ccccc1	D1 mod 5.7 | D1 PAM confirm 9992 | D1 no dopamine inactive | Isoprot counter inactive
CCOC(=O)N1c2ccccc2C=CC1OCC (centres undefined)	none (no result: D1 mod, BAP1 block)
CC(C)c1cccc(C(C)C)c1NC(=O)C(C(C)C)N1C(=O)c2ccccc2C1=O (centres undefined)	none (no result: DAT uptake mod, D1 mod)
CCOC(=O)c1nc2sc3c(c2c(=O)[nH]1)CCCC3	none (not shown: BAP1 block)
CCCn1c(SCC(N)=O)nc2c(c1=O)C1(CCCC1)Cc1ccccc1-2	none (no result: DAT uptake mod, D1 mod)
CCOC(=O)c1cn2nc(-c3ccc(OCC)cc3)cc2nc1C1CCN(C(=O)OC(C)(C)C)CC1	none (no result: D1 mod, BAP1 block)
Cc1cc(C)c2oc(-c3ccc(C)c(NC(=O)c4cccc(F)c4)c3)nc2c1	none (no result: DAT uptake mod, D1 mod)
CCn1c(C(O)(c2ccccc2)c2ccc(C)cc2)nc2ccccc21 (centres undefined)	none (no result: DAT uptake mod, D1 mod)
Clc1ccc(-n2ncc3c(N4CCCC4)ncnc32)cc1	none (no result: DAT uptake mod, D1 mod)
O=C1c2ccccc2C(=O)N1CCCCCCN1CCN(c2cccc(Cl)c2)CC1	none (no result: DAT uptake mod, D1 mod)
CC(=O)N1CCN(c2nc(CC(C)C)c3c(c2C#N)CCC3)CC1	D1 mod 17.6 | D1 PAM confirm 22940 | D1 no dopamine inactive | Isoprot counter 5844
CCOC(=O)N1CCN(C(=O)CCCn2c(=S)[nH]c3ccccc3c2=O)CC1	D1 mod 3.1 | D1 PAM confirm 8792 | D1 no dopamine inactive | Isoprot counter inactive
C#CCNc1nc(CC)nc2c1nnn2Cc1ccccc1F	D1 mod 5.9 | D1 PAM confirm 15288 | D1 no dopamine inactive | Isoprot counter 4944
Brc1ccc(-c2nn3c(-c4ccco4)nnc3s2)o1	D1 mod 4.1 | D1 PAM confirm 10612 | D1 no dopamine inactive | Isoprot counter 3108
CN(C)c1ccc(N/C=C/C(=O)C(C)(C)C)cc1	none (no result: D1 mod, BAP1 block)
CN1CCN(c2c(CN3CCCC3)c(=O)oc3ccccc23)CC1	none (no result: DAT uptake mod, D1 mod)
CC(C)Cc1nc(N2CCN(C(=O)C(C)C)CC2)c(C#N)c2c1CCC2	D1 mod 4.51 | D1 PAM confirm 7400 | D1 no dopamine inactive | Isoprot counter inactive
